Source: PubChem (several laboratories)
Most compounds without a hit are left out; they make up all but 3.8% or so of the library.
aDG glyco up – alpha-DG glycosylation activation. 0.22% of 360,000 active. AID 624168. activation, % at 10 µM. Pro5-aDG cells, alpha-DG glycosylation AlphaScreen (IIH6); 0% Pro5, 100% B10-LARGE cell signal;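 active = activation of at least 8% versus controls, or a plate z-score of at least 8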;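 also: Pro5 are CHO cells carrying HIG-tagged alpha-DG that lacks glycosylation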
CR mimetic SO – caloric restriction mimetics inhibiting age-related superoxide in yeast. S. cerevisiae aged cells, superoxide DHE fluorescence; stronger effect = lower value. superoxide response (% of plate mean), % at 10 µM. 0.18% of 330,000 active;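 active = superoxide response under a set limit, about three screen SD below normal, cut at about 65% in these data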;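 also: yeast aged for seven days with compound at 30 °C before DHE staining; 100% = average MFI of all compound-treated wells on the plate with controls excluded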
Cardio protect – myocardial damage modulation in H9c2 cells. H9c2 cardiomyocytes, H2O2 injury protection, ATPLite, 2 h. protection from H2O2 cell death, % at 20 µM. 0.63% of 360,000 active;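 active = compounds giving at least 50% protection of heart cells from peroxide-induced death in the single-dose screen, raw or plate-pattern-corrected value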;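 also: 0% = DMSO wells with peroxide and 100% = DMSO wells without peroxide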
Mot1-301 SUMO – inhibitors of SUMOylation pathway: yeast Mot1-301 growth rescue; S. cerevisiae Mot1-301 growth rescue, ATP luminescence, 38.5C; percent above DMSO median, 100 means doubled; growth rescue, % at 18.8 µM; 1% of 320,000 active;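 active = every valid replicate shows activation above 250% relative to neutral control wells; inactive = the rest, any valid replicate at or below 250%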;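 also: OY570 slx delta 5 strain wells were the positive control but not used for scaling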
MPTP inh – inhibitors of mitochondrial permeability transition pore; 1.4% of 360,000 active; isolated mouse mitochondria, Ca2+ swelling absorbance, 30 min; inhibition, % at 10 µM;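 active = inhibition of 50% or more, scaled per plate between neutral and stimulator controls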;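 also: 0% = DMSO wells given calcium and 100% = 1 mM EGTA wells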
FAS-TE inh – inhibitors of human fatty acid synthase thioesterase domain. P49327. recombinant FAS-TE, OMFH fluorogenic substrate, fluorescence endpoint. inhibition, % at 15 µM. 0.67% of 360,000 active. AID 602261;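 active = compounds whose normalised, plate-corrected inhibition of enzyme fluorescence in the single-dose primary screen is 50% or more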;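 also: 0% = DMSO with enzyme and 100% = substrate without enzyme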
MPTP counter – membrane potential counter-screen of mitochondrial pore inhibitors; shares compounds with MPTP inh; isolated mitochondria, Rhodamine 123 fluorescence; inhibition, % at 10 µM; 78% of 5,000 active; in the data active = inhibition above about 22%;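 also: 0% = DMSO vehicle and 100% = positive control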
Starred values were filed as active, the others as inactive.

`Cc1ccc(/C=C/C(=O)c2cc(Br)ccc2OC(=O)c2ccco2)cc1` gave aDG glyco up 0, CR mimetic SO 95, Cardio protect -6, Mot1-301 SUMO 115, MPTP inh 4 and FAS-TE inh 5.
CCCCCc1ccc(CC(=O)Nn2c(C)nc3ccccc3c2=O)cc1 was read as aDG glyco up 0, CR mimetic SO 109, Cardio protect -15, Mot1-301 SUMO 14, MPTP inh 72*, FAS-TE inh 15 and MPTP counter 68*.
S=C(Nc1ccccc1Oc1ccccc1)Nc1cccc(Cl)c1Cl was read as aDG glyco up 0, CR mimetic SO 107, Cardio protect -8, Mot1-301 SUMO 18, MPTP inh 78*, FAS-TE inh 30 and MPTP counter 69*.
`O=S(=O)(c1cccc2nsnc12)N1CCCCC1` gave aDG glyco up 0, CR mimetic SO 94, Cardio protect 3, Mot1-301 SUMO -7, MPTP inh -1 and FAS-TE inh -6.
For COC(=O)c1cc(NC(=O)Nc2cccc(Cl)c2)ccc1Cl the results were aDG glyco up 2, CR mimetic SO 116, Cardio protect -17, Mot1-301 SUMO 47, MPTP inh 90*, FAS-TE inh 34 and MPTP counter 73*.
Cc1ccc(NC(=O)Cc2ccccc2Cl)cc1S(=O)(=O)N(C)C was read as aDG glyco up 0, CR mimetic SO 102, Cardio protect 4, Mot1-301 SUMO -22, MPTP inh 6 and FAS-TE inh -3.
For CCc1ccc(-c2cc(C(=O)N3N=C(C(F)F)CC3(O)C(F)F)c3ccccc3n2)cc1 (stereo not given) the results were aDG glyco up 0, CR mimetic SO 101, Cardio protect -21, Mot1-301 SUMO 24, MPTP inh 84*, FAS-TE inh 37 and MPTP counter 83*.
`Cc1ccc(NC(=S)/C(C#N)=C2/Nc3ccccc3S2)cc1` gave aDG glyco up 0, Cardio protect -30, MPTP inh 65*, FAS-TE inh 17 and MPTP counter 39*.
Cc1nnc(SCc2ccc(F)cc2)s1 was read as aDG glyco up 0, CR mimetic SO 89, Cardio protect -7, Mot1-301 SUMO 395, MPTP inh -1 and FAS-TE inh -5.
CCN(CC)c1ccc2nc3ccc(N)cc3[n+](-c3ccccc3)c2c1 was read as aDG glyco up 0, Cardio protect -10, MPTP inh 54*, FAS-TE inh -9 and MPTP counter 24*.
Oc1ccccc1-c1n[nH]c(-c2ccccc2O)n1 was read as aDG glyco up 0, Cardio protect -15, MPTP inh 87*, FAS-TE inh 5 and MPTP counter 84*.
Cc1[nH]n(-c2ccc(Cl)cc2)c(=O)c1/C=N/c1nnc(-c2ccccc2)s1 was read as aDG glyco up 0, CR mimetic SO 106, Cardio protect -6, Mot1-301 SUMO 3, MPTP inh 104*, FAS-TE inh 14 and MPTP counter 43*.
Cc1ccc(NC(=O)C(C)c2cccc(C(=O)c3ccccc3)c2)cc1O (stereo not given) was read as aDG glyco up 3, CR mimetic SO 94, Cardio protect -22, Mot1-301 SUMO 10, MPTP inh 96*, FAS-TE inh 7 and MPTP counter 84*.
For O=C1CCC(=O)N1c1ccc(S(=O)(=O)N2CCCC2)cc1 the results were aDG glyco up 0, CR mimetic SO 117, Cardio protect 1, Mot1-301 SUMO 2, MPTP inh 0 and FAS-TE inh -2.
For O=C(CSc1nc2ccc(Cl)cc2[nH]1)NCCc1ccc(Cl)cc1 the results were aDG glyco up 0, CR mimetic SO 108, Cardio protect -8, Mot1-301 SUMO -6, MPTP inh 69*, FAS-TE inh 9 and MPTP counter 60*.
`O=C(NC1CCCC1)c1cccc2c1C(=O)c1ccc(Cl)cc1S2(=O)=O` gave aDG glyco up 0, CR mimetic SO 116, Cardio protect -2, Mot1-301 SUMO -1, MPTP inh 1 and FAS-TE inh -3.
OCC#Cc1ncc(C(F)(F)F)cc1Cl was read as aDG glyco up 0, CR mimetic SO 109, Cardio protect -15, Mot1-301 SUMO 283, MPTP inh -2 and FAS-TE inh -1.
`COc1ccc(NS(=O)(=O)c2cccc(NC(=O)c3ccc(S(=O)(=O)N4CCCCCC4)cc3)c2)cc1` gave aDG glyco up 4, CR mimetic SO 92, Cardio protect -14, Mot1-301 SUMO 7, MPTP inh 84*, FAS-TE inh 22 and MPTP counter 86*.
For O=C(NCc1ccc(F)cc1)Nc1cccc(Cl)c1 the results were aDG glyco up 1, CR mimetic SO 92, Cardio protect -9, Mot1-301 SUMO 7, MPTP inh 85*, FAS-TE inh 26 and MPTP counter 93*.
`COc1cc(C2C(C(C)=O)=C(O)C(=O)N2Cc2ccccc2)ccc1O` (stereo not given) gave aDG glyco up 0, CR mimetic SO 99, Cardio protect -2, Mot1-301 SUMO 120, MPTP inh 0 and FAS-TE inh -4.
`O=C(CSc1nc2ccccc2s1)NNC(=S)Nc1ccc(Br)cc1` gave aDG glyco up 0, CR mimetic SO 108, Cardio protect -11, Mot1-301 SUMO -10, MPTP inh 82*, FAS-TE inh -4 and MPTP counter 83*.
For O=C1C(Cc2ccccc2)Nc2ncnc(N3CCCCC3)c2N1Cc1ccc(Cl)cc1 (stereo not given) the results were aDG glyco up 0, CR mimetic SO 100, Cardio protect -1, Mot1-301 SUMO 39, MPTP inh -1 and FAS-TE inh 1.
For Cc1cccc(Cn2nc(C(C)(C)C)cc2C(=O)Nc2ccc(F)cc2)c1 the results were aDG glyco up 0, CR mimetic SO 97, Cardio protect -8, Mot1-301 SUMO -2, MPTP inh 83*, FAS-TE inh 47 and MPTP counter 87*.
`C[C@@H](CN=[N+]=[N-])CN1CC[C@H](O)CCC1=O` gave aDG glyco up 0, CR mimetic SO 110, Cardio protect -1, Mot1-301 SUMO -5, MPTP inh 1 and FAS-TE inh -13.
O=c1cccccc1NCc1ccccc1 was read as aDG glyco up 0, CR mimetic SO 102, Cardio protect 12, Mot1-301 SUMO 1, MPTP inh 3 and FAS-TE inh -9.
